The full list was thinned out, with hits kept by preference.
TTR transcr act – TTR transcription activators in neuroblastoma reporter cells, primary screen, cell-based, luminescence, SH-SY5Y, TTR promoter Gaussia luciferase | 100% = recombinant luciferase protein wells | activation, % at 16.7 µM | 92,000 tested, 1.3% active | AID 1117267, 2014;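 active = activation above the mean of all tested compounds plus 3 SD, cut at about 9.5% in these data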;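 note: cells exposed to compounds for one day before reading; 0% = median of all test compound wells on the plate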
TTR inh HuH7 – TTR promoter reporter inhibitors in hepatoma cells, counter-screen for TTR transcription activator project, cell-based, luminescence, HuH7 hepatoma; shares compounds with TTR transcr act; HuH7 TTR promoter-Gaussia luciferase reporter; inhibition, % at 16.7 µM; 1,100 tested, 4% active;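 active = average inhibition above the solvent-only control wells' mean plus 3 SD, cut at about 15% in these data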;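 note: 0% = cells with DMSO only and 100% = cells with inhibitor control FD; inhibitors lower well luminescence so higher value means more inhibition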
TTR act confirm – TTR transcription activators, retest, confirmation, cell-based, luminescence, SH-SY5Y, triplicate; shares compounds with TTR transcr act; SHSY5Y TTR promoter Gaussia luciferase; 100% = purified Lucia enzyme wells, no cells; activation, % at 16.7 µM; 1,100 tested, under 10 active; AID 1117280, 2014;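 active = mean activation above a set limit taken from the earlier primary screen, cut at about 11% in these data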;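 note: 0% = DMSO-treated cells and 100% = recombinant Lucia luciferase without cells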
An asterisk follows results filed as active.

SMILES | TTR transcr act | others
Cn1c(=O)c2c(nc(CN3CCc4ccccc4C3)n2CCCO)n(C)c1=O | 15* | TTR inh HuH7=-8;TTR act confirm=0
COC(=O)[C@]12C[C@H](CC(=O)NCc3ccc(C)o3)C(=O)N(CCc3ccc(OC)c(OC)c3)C1=C[C@H](C(C)(C)C)O[C@@H]2C | -1
COC(=O)C1=C(C)N=C2SCCC(=O)N2C1c1ccc(C(=O)OC)cc1 (stereo not drawn) | 16* | TTR inh HuH7=-7;TTR act confirm=2
O=C(NCc1csc2ccccc12)Nc1cc(Cl)cc(Cl)c1 | 1
Cc1ccc(NC(=O)CN(C)C(=O)COc2c(Cl)cc(Cl)c3ccc(C)nc23)cc1 | 13* | TTR inh HuH7=-42;TTR act confirm=0
COc1ccc(-c2noc(-c3cccs3)n2)cc1OC | 22* | TTR inh HuH7=35*;TTR act confirm=-1
CCCC1CCC2(CCCN2CCOC(=O)Nc2cccc(Cl)c2)CC1 (stereo not drawn) | -1
CCn1cc(S(=O)(=O)NC2CCCCC2)cn1 | 2
CC(C)(C)NC(=O)[C@H](c1cccnc1)N(C(=O)c1ccco1)c1ccc(C(C)(C)C)cc1 | -2
CCOc1ccc2nc(SCc3cccc(C)c3)nc(C)c2c1 | 1
COc1cccc(C2CC(=O)Nc3cc(OC)c(OC)c(OC)c32)c1OC (stereo not drawn) | 16*
CCOC(=O)c1cnn(-c2ccccc2)c1NC(=O)c1ccccc1 | -1
CC(C)(C)CCN1CCC[C@H](NC(=O)COc2ccc(F)c(Cl)c2)C1 | 0
Cc1cccc(NC(=S)N2CCN(c3ccccn3)CC2)c1 | 4
O=S(Cc1ccccc1)c1ccccc1 (stereo not drawn) | 1
C=CCN1C(=O)[C@H](CC(=O)NCCC(C)C)[C@@]2(C(=O)OCC)CCCC=C12 | 0
COc1ccc(Cn2ccc3ccc(-c4ccc5ccn(C(=O)c6ccccc6C)c5c4)cc32)cc1 | -1
O=C(COC(=O)c1ccc(O)cc1O)Nc1ccc2ccccc2c1 | 21* | TTR inh HuH7=-23;TTR act confirm=1
Nc1c(C(=O)N2CCOCC2)cnn1Cc1ccccc1 | 0
CCCc1c(O)nc(SC2CC(=O)N(c3ccc(C)c(Cl)c3)C2=O)[nH]c1=O (stereo not drawn) | 12* | TTR inh HuH7=-6;TTR act confirm=0
CC(C)CN1CN2CCc3ccccc3C2CS1(=O)=O (stereo not drawn) | -1
Cn1nccc1C(=O)N/N=C/c1cccnc1 | -2
COc1cc(OC)c(C2C(C#N)=C(C)NC(C)=C2C#N)c(C(=O)O)c1 | 30* | TTR inh HuH7=-3;TTR act confirm=1
O=C(OCC#CCSc1nnc(-c2c[nH]c3ccccc23)o1)c1ccc(F)cc1 | 0
O=C(Nc1ccccc1N1CCN(C(=O)c2ccc(Cl)cc2)CC1)c1ccc2c(c1)OCO2 | 10*
SMILES | TTR transcr act | others
CCCCNC(=O)O[C@H]1CC[C@@]23CCCN2C(=O)CCC[C@H]3C1 | 2
O=[N+]([O-])c1ccc(NC(=S)N2CCN(c3ccc(F)cc3)CC2)cc1 | -3
Cc1ccc(C(=O)NC2CCCCN(Cc3ccc(Cl)cc3)C2=O)c(C)c1 (stereo not drawn) | 1
CCC[C@H]1[C@@H](NC(=O)NCC)CC[C@@]23CCCN2C(=O)CCC[C@@H]13 | 1
COc1cc(/C=C(/C#N)C(=O)NC(C)c2ccccc2)cc(OC)c1O (stereo not drawn) | 0
O=C(Nc1ccc(NC(=O)c2ccccc2Cl)c(Cl)c1)c1ccccn1 | -2
COc1cccc(Cn2cc(COC(=O)NCCc3c[nH]c4ccccc34)nn2)c1 | 0
COc1ccc(N2C(=O)CC(N3CCN(C(=O)c4ccco4)CC3)C2=O)cc1 (stereo not drawn) | -1
COC(=O)[C@]12C[C@H](CC(=O)NCCC(C)C)C(=O)N(Cc3ccc(Cl)cc3Cl)C1=C[C@H](COCc1ccccc1)O[C@@H]2C | 0
O=C(/C=C/c1ccc(-c2ccccc2)cc1)NC1=NCCS1 | 3
O=C(OCC#CCSc1nnc(-c2cccc3ccccc23)o1)c1ccc(OC(F)F)cc1 | 0
COCC(=O)Nc1cc(OC)ccc1OC | 6
C[C@H]1C2CC(OC(=O)Nc3cccc(C(F)(F)F)c3)C(C2)[C@H]2CCCCN21 (stereo partly drawn) | -2
CN(CC(=O)NC(=O)Nc1ccccc1F)Cc1ccccc1F | -1
CCCCCc1ccc(NC(=O)O[C@@H]2CC[C@@]34CCCN3C(=O)CCC[C@H]4C2)cc1 | -2
COC(=O)[C@@]1(C(C)C)N=C(c2cc(OC)c(OC)c(OC)c2)[C@]2(O1)C(=O)N(Cc1cn(-c3ccccc3)nn1)c1cccc(Cl)c12 | -1
Cc1sc2ncnc(NCC(c3ccco3)N(C)C)c2c1C (stereo not drawn) | -1
CC(C)(C)OC(=O)NC1CCN(c2nc(-c3ccc(Br)cc3)cs2)CC1 | 4
COC(=O)c1cc(C#N)c(=O)[nH]c1C | 0
COC(=O)CCCc1nc2ccccc2s1 | -4
CN(Cc1ccccc1)C(=O)OCc1cn(Cc2cccc(F)c2F)nn1 | -1
COc1ccc(C(C(=O)NCc2ccccc2)n2c(-c3ccncc3)nc3ccccc32)cc1 (stereo not drawn) | 0
O=C(COC(=O)C1=COCCO1)Nc1cccc(S(=O)(=O)N2CCOCC2)c1 | 14* | TTR inh HuH7=-7;TTR act confirm=0
CN1C2=N[C@@H](c3ccc4c(c3)OCO4)CC(=O)N2/C(=C\c2ccccc2)[C@@H]1c1ccccc1 | 0
COC(=O)[C@@H]1N=C(c2ccc(OC)cc2)O[C@]12C(=O)N(Cc1cn(-c3ccccc3)nn1)c1cccc(Cl)c12 | 0
SMILES | TTR transcr act | others
COC(=O)[C@]12C[C@H](CC(=O)N3CCC(c4ccccc4)CC3)C(=O)N(Cc3ccc(Cl)cc3Cl)C1=C[C@H](COCc1ccccc1)O[C@@H]2C | -2
COc1cc(NC(=O)c2ccccc2OCc2ccccc2)cc(OC)c1OC | -1
CCN(CC)C(=O)C1=C(C)N(Cc2ccc(OC)cc2)C(=O)C(CC(=O)NCc2cccs2)C1 (stereo not drawn) | 23* | TTR inh HuH7=-18;TTR act confirm=1
CC1CCN(c2ncccc2C(=O)O)CC1 | 2
O=C(Nc1ccccc1Cl)c1ccc(S(=O)(=O)N2CCOCC2)cc1 | 2
O=C(Nc1ccc2c(c1)OCO2)c1cncc(Br)c1 | 11* | TTR inh HuH7=-3;TTR act confirm=0
CCCCCn1c(=S)[nH]c2cc(C(=O)N3CCCC3)ccc2c1=O | 10* | TTR inh HuH7=2;TTR act confirm=2
C[C@@H]1[C@@H](c2ccccc2)OC(O)([C@H](Cc2ccccc2)NC(=O)OC(C)(C)C)CN1C (stereo partly drawn) | 1
Cc1ccc(C(=O)NCCNC(=O)c2ccc(C)nc2)cc1 | 1
Cc1ccc(-c2nc3ncccn3c2NC(=O)c2ccccc2)cc1 | 0

Source: PubChem (The Scripps Research Institute Molecular Screening Center)
